Compounds with a hit are over-represented: about 14% of the library has one in this group of screens.
HCMV antiviral – blocks human cytomegalovirus replication; actives 4.5% (n = 410,000); HFF cells, HCMV-luciferase reporter, 72 h; stronger effect = lower value; AID 1259415; activity change, negative = inhibition, % at 57.5 µM; in the data active = activity change below about -60%; inconclusive = no clear call, values can overlap the other calls; inactive = above about -39%
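Screen run at 2 compound doses on HFFs infected with reporter HCMV, MOI 1 PFU/cell. Luciferase activity from cell lysates at 72 h post infection gave inhibition relative to buffer-only and Salinomycin wells.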
Giardia FBPA inh – Giardia lamblia aldolase inhibition; actives 0.71% (n = 290,000); A8B2U2; AID 2451; Potency, µM (highest dose often 59.6 µM), usual class: inhibitors; purified Giardia FBPA; also: nearly all actives have a fitted effect of over 55% in size
Target sequence (A8B2U2 whole entry, looked up): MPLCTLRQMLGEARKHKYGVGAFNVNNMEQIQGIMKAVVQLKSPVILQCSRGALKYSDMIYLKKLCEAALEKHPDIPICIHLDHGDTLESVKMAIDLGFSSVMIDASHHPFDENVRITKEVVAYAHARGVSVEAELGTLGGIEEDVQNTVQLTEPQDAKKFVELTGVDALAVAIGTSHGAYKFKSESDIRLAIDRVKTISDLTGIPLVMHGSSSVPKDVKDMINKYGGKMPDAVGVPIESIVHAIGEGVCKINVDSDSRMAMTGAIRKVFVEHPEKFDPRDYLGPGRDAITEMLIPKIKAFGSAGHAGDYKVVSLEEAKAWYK
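40 nM FBPA preincubated 10 min at RT with compound (up to 57.5 uM final), then substrate plus GAPDH/TPI/NAD/arsenate coupling and diaphorase/resazurin added. Fluorescence read after 20 min at RT, 525/598 nm.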
Sm TGR block – S. mansoni TGR enzyme inhibition. Q962Y6. purified TGR, DTNB reduction, TNB absorbance 405 nm. Potency, µM (highest dose often 114 µM), usual class: inhibitors. actives 3% (n = 360,000). AID 485364; also: nearly all actives have a fitted effect of over 60% in size
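First, TGR (20 nM dispensed) and NADPH were mixed with compound. Second, a 15 min room-temperature incubation followed. Third, further NADPH and then DTNB were added to start the reaction. Finally, TNB absorbance was monitored kinetically.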
Pf growth 48h – inhibits P. falciparum growth in the first generation, 48 h. P. falciparum luciferase growth in erythrocytes, 48 h. Potency, µM (titrated, usually from 28.7 µM), hits mostly inhibitors. actives 5.9% (n = 310,000). AID 504832
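Here the parasites carry a stable luciferase gene and grow inside erythrocytes in Albumax-based RPMI medium with compound for one erythrocytic cycle. Activity is scored as loss of luminescent signal.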
Pf growth 96h – P. falciparum growth inhibition at 96 hour, primary screen for plastid delayed-death inhibitors | P. falciparum luciferase reporter growth, 96 h | Potency, µM (doses to about 28.7 µM), usual class: inhibitors | actives 6.9% (n = 320,000) | AID 504834
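Plates of compound plus infected erythrocytes (2% hematocrit, 0.05% parasitemia final) incubate 96 hours, 37 C, 5% CO2. Detection reagent added; reduced luminescence from the parasites' luciferase reporter flags inhibition.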
A number is an active result; i = inactive; ? = inconclusive; nt = no result given; [ ] = another dose, or the depositor's remark. Unless noted, calls follow the shape of the dose curve; as a rule, active = well fitted curve in the direction sought with a large enough effect; inconclusive = small, poorly fitted or top-dose-only effect, or another doubt; inactive = no such curve, though single readings can be large; an effect the other way counts as inactive or inconclusive.

SMILES | HCMV antiviral | Giardia FBPA inh | Sm TGR block | Pf growth 48h | Pf growth 96h
C=CCN1C[C@H](COC(=O)c2cccc(C)c2)Oc2cccc(F)c2S1(=O)=O | i | nt | nt | nt | nt
CN(C)C(=O)c1ccc(-c2nc(N(C)C)c3ccccc3n2)cc1 | nt | i | nt | nt | nt
CCCCn1c(SCC(=O)Nc2cc(NC(=O)c3ccco3)ccc2C)nc2ccccc2c1=O | -76.0 | i | ? | nt | ?
CC(C)c1ccccc1NC(=O)CSc1n[nH]c(=O)n1C1CC1 | i | nt | i | i | i
O=[N+]([O-])c1ccccc1S(=O)(=O)NCc1ccc(F)cc1 | i | i | nt | i | i
CCNC(=O)C(=O)N/N=C/c1cc([N+](=O)[O-])ccc1O | i | i | i | ? | 10µM
CC(=O)Nc1ccc(NC(=O)c2cc(-c3ccc(C)c(C)c3O)n[nH]2)cc1 | i | i | i | 12µM | 2.3µM
Cc1cc(C)c2c(N=NN3CCOCC3)[nH]nc2n1 | i | i | i | i | 4.65µM
CC(C)(C)c1ccc(S(=O)(=O)N2CCN(C(=O)C3=COCCO3)CC2)cc1 | i | nt | i | ? | 13µM
O=C(O)c1ccc(CS(=O)(=O)c2ccc(Br)cc2)cc1 | i | i | i | i | ?
CCCc1cc(=O)[nH]c(Nc2cc(C)cc(C)c2)n1 | i | nt | i | nt | nt
Cc1ccc(NS(=O)(=O)c2ccc3c(c2)[C@H]2C=CC[C@H]2[C@@H](c2ccc(F)cc2)N3)cc1C | i | nt | ? | nt | nt
Cc1cccc(Nc2c3c(nc4nncn24)CCC3)c1C | ? | nt | 40µM | nt | nt
Cc1ccc(NC(=O)c2sc3nc4c(cc3c2N)CN(Cc2ccccc2)CC4)cc1 | -63 | nt | i | nt | nt
CC1=C(C(=O)OCc2ccccc2)C(c2ccccc2)NC(=O)N1CCCCCC(=O)O (centres undefined) | i | i | i | i | ?
COc1cc(C2C(C#N)=C(N)N(c3cccnc3)C3=C2C(=O)CCC3)ccc1O (centres undefined) | i | i | i | nt | ?
Cc1ccccc1C1C(C#N)=C2NC(=O)c3c(sc4c3CCCCC4)N2C2=C1C(=O)CC(C)(C)C2 (centres undefined) | nt | i | i | ? | i
Cc1c(OC(C)C(=O)NCC(O)c2ccccc2)ccc2c3c(c(=O)oc12)CCCC3 (centres undefined) | i | nt | i | 8.28µM | 4.15µM
C[C@H]1CN(CCc2ccccc2)C(=O)[C@@H]1CC(=O)Nc1ccc(Br)cc1 | i | nt | nt | nt | nt
COc1ccc(Nc2ncnc3scc(-c4ccc(OC)cc4)c23)cc1 | ? | i | i | i | 9.3µM
COc1cc(CNc2ccccc2SC)ccc1O | i | i | 2.2µM | i | i
COc1cc(NC(=O)c2c(Cl)cnn2C)c(OC)cc1Cl | -60 | i | i | i | i
Cc1ccc(SCc2cc(=O)c3c(=O)n(-c4ccccc4)[nH]c3[nH]2)cc1 | i | i | i | i[5.75 µM] | 9.3µM
CC(NS(=O)(=O)c1cccc(Cl)c1F)[C@H](O)c1ccccc1 (some centres undefined) | i | nt | nt | nt | nt
Cc1cc(C)nc(NS(=O)(=O)c2ccc(NC(=O)c3nc(SC(C)C)ncc3Cl)cc2)n1 | i | nt | i | nt | nt
SMILES | HCMV antiviral | Giardia FBPA inh | Sm TGR block | Pf growth 48h | Pf growth 96h
Cc1ccccc1NS(=O)(=O)c1ccc(C(=O)NCc2ccccc2CN2CCCC2)cc1 | i | nt | nt | nt | nt
Cn1cccc1Cc1nnc(SCC(=O)Nc2cccc(F)c2)n1-c1ccc(F)cc1 | i | i | i | ? | ?
COC(=O)c1c(NC(=O)c2ccco2)sc2c1CCN(C(C)C)C2 | i | i | i | i | ?
NCC/C=C1/c2ccccc2CSc2ccccc21 | i | i | i | ? | ?
O=C(COC(=O)c1cc(=O)[nH]c2ccccc12)Nc1ccccc1F | i | nt | nt | nt | nt
CC(C)(C)NC(=O)c1nn2c(C(F)(F)F)cc(-c3ccccc3)nc2c1Br | i | i | i | i | i
COc1cccc(CN2CCN3C(C(=O)Nc4ccccc4)=COC3=NC2=O)c1 | -61.7 | nt | nt | nt | nt
CCC(C)(C)n1nnnc1C(c1cc2ccc(OC)cc2[nH]c1=O)N1CCc2ccccc2C1 (centres undefined) | -75 | i | ? | ? | nt
c1ccc(OCCn2c(-c3ccco3)nc3ccccc32)cc1 | i | i | 8.9µM | ? | i
CCC1=C(OC(=O)N(CC)CC)N2C(=O)OC(=NCC3CC3)[C@]2(C)[C@H]2C1=CC[C@H]1C(=O)N(CC)C(=O)[C@H]12 | i | i | i | 10µM | ?
COc1ccc2c(c1)C(=O)N(c1ccccc1OC)C(=O)C2(C)C | i | i | i[11.4 µM] | nt | i
CN(C)CCCN(C(=O)C1COc2ccccc2O1)c1nc2cc3c(cc2s1)OCO3 (centres undefined) | i | i | i | i | i
C=CCc1cccc(/C=N/NC(=O)CNc2cccc3ccccc23)c1O | i | ? | i | i | i
COc1ccc(Cn2nnc3c(=O)[nH]c(C(=O)NCCc4ccc(F)cc4)nc32)cc1OC | i | i | i | i | ?
COc1ccccc1-c1cc2c(Nc3cccc(S(C)(=O)=O)c3)nccc2[nH]1 | i | nt | nt | nt | nt
CC(C)(C)CC(C)(C)NC(=O)/C=C/C(=O)O | i | i | i | i | i
COc1ccccc1-c1nn2c(-c3ccc(C(C)(C)C)cc3)nnc2s1 | nt | i | i | ? | i
Cc1cccc(N2CCN(C(=O)c3ccc4c(c3)NC(=O)C(CSCc3cccc(F)c3)N4)CC2C)c1 (centres undefined) | -83 | nt | i | i | i
COc1ccc(Cn2nnc(C(=O)Nc3ccc(F)cc3)c2N)cc1 | i | i | i | i | 1.9µM
O=C(NNc1nc(-c2ccc(Cl)cc2)cs1)c1ccco1 | i | i | i | 12µM | ?
Cn1nnnc1SC1CC(=O)N(c2ccccc2)C1=O (centres undefined) | i | i | 1.6µM | i | i
O=C(NCCC(=O)N1CCCCCCC1)c1ccc(Br)cc1 | i | nt | i | 13µM | 10µM
COc1ccccc1-c1cc(-c2ccccc2)nc(SCC(=O)O)c1C#N | i | i | i | i | ?
COc1ccc(CCNC(=O)CN2C(=O)C(=O)N(C3CCCC3)C2=O)cc1OC | ? | nt | i | i | i
COc1ccc(-c2cc(C(=O)Nc3cccc(S(=O)(=O)NCc4ccco4)c3)c3ccccc3n2)cc1OC | i | i | ? | 2.1µM | ?
SMILES | HCMV antiviral | Giardia FBPA inh | Sm TGR block | Pf growth 48h | Pf growth 96h
O=C(CNc1cccc(C(F)(F)F)c1)N/N=C/c1cccc(Br)c1 | -73 | i | i | i | i
CC(Oc1ccc2c3c(c(=O)oc2c1)CCC3)C(=O)NCCCn1ccnc1 (centres undefined) | i | nt | i | i | ?
O=c1[nH]c2cc3c(cc2cc1CN(Cc1ccc2c(c1)OCO2)Cc1nnnn1CC1CCCO1)OCO3 (centres undefined) | i | i | i | ? | ?
O=C(N/N=C/c1sc(N2CCOCC2)nc1-c1ccccc1)c1ccccc1O | i | i | i | 5.22µM | 1.85µM
Clc1ccc(CNC2CCCC2)c(Cl)c1 | ? | i | i | nt | i
CCCCCCSc1ccc(-c2nc3ccc(C)cn3c2NCc2ccccc2)cc1 | i | nt | i | ? | ?

Assay outcomes (PubChem BioAssay)
